# Source: PubChem BioAssay
# Compounds with a hit are over-represented: about 22% of the library has one in this group of screens.
# Measles CPE: protection of cells from measles virus; Measles virus-infected cells, CPE protection, absorbance; protection (pct of control), % at 4 µM; 140,000 compounds, 1.5% hits; AID 841; in the data active means protection mostly above about 24%, no sharp cut-off; inactive means mostly below about 26%
# CYP2C9 activ: CYP2C9 (human) activation; recombinant CYP2C9, luciferin-H conversion, luminescence; active compounds read high; factor 1 = untreated enzyme, 0 = blocked; AID 1024; 96,000 compounds, 1.4% hits; P11712; activation factor at 5 µM;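 active means activation factor of 2 or more for CYP2C9 at a 5 µM dose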;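 further: 0 = sulfaphenazole-blocked wells and 1 = vehicle-only wells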
# Target sequence (P11712 whole entry, looked up): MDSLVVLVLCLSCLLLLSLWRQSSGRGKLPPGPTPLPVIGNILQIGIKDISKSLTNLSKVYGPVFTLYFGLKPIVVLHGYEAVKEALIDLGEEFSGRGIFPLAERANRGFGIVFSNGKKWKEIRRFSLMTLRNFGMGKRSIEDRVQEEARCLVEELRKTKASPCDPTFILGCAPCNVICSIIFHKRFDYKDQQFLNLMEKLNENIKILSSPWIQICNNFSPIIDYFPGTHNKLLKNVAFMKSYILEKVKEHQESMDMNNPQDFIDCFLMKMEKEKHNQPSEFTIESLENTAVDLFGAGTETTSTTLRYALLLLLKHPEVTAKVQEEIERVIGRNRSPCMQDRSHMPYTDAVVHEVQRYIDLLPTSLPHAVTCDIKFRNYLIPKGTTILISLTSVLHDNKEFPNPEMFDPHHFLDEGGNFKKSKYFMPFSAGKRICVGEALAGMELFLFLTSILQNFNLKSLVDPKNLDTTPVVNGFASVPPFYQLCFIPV
# CYP2C19 inh: human CYP2C19 inhibition | P33261 | CYP2C19 Supersomes, luciferin-H EGE luminescence, 30 min | inhibition, % at 5 µM | 96,000 compounds, 21% hits | AID 778;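 active means CYP2C19 inhibition above a set limit at 5 µM in the primary screen, cut at about 50% in these data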;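 further: plate controls were negative control wells for no effect and 2.5 mM tranylcypromine positive control for full effect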
# CYP2C19 act: increases human CYP2C19 enzyme activity; activation factor at 5 µM; recombinant CYP2C19, luciferin-H EGE luminescence; active compounds read high; 0 = fully inhibited enzyme, 1 = untreated enzyme; P33261; 96,000 tested, under 10 active; AID 1025;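 active means activation factor of at least 2 at 5 µM in the primary screen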;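 further: 0 = wells with 2.5 mM tranylcypromine and 1 = vehicle-only wells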
# CYP2C9 inh: human CYP2C9 inhibition; P11712; CYP2C9 Supersomes, luciferin-H conversion, luminescence; inhibition, % at 5 µM; 96,000 compounds, 20% hits; AID 777;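 active means blocking of liver enzyme CYP2C9 beyond about 50% at 5 µM, limit read from the data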
# Numbers without * were called inactive; . = no result given.
SMILES,Measles CPE,CYP2C9 activ,CYP2C19 inh,CYP2C19 act,CYP2C9 inh
COc1ccc(C(C(=O)NCc2ccccc2)N(Cc2ccc3c(c2)OCO3)C(=O)c2cnccn2)cc1 (stereo unspecified),4,0.1,94*,0.1,94*
CC1CCCN(c2nc3c(c(=O)[nH]c(=O)n3C)n2CCCc2ccccc2)C1 (stereo unspecified),42*,0.4,21,0.8,62*
CC(=O)Nc1ccc(S(=O)(=O)Nc2nc(CN3CCOCC3)nc3sc4c(c23)CCCC4)cc1,5,0.5,-11,1.1,53*
COC(=O)C1=NN(c2ccccc2)C2(S1)S/C(=C\c1ccccc1)C(=O)N2c1ccccc1 (stereo unspecified),5,0.5,88*,0.1,54*
CCOc1ccc(C2C(C(=O)c3ccco3)=C(O)C(=O)N2Cc2cccnc2)cc1OC (stereo unspecified),2,0.9,4,1,13
C=CCn1c(SCc2ccccc2)nnc1-c1cccnc1,21,1,36,0.6,-4
CCOc1ccc(C(=O)NCCn2cc(SCC(=O)Nc3cc(C)on3)c3ccccc32)cc1,3,0.4,28,0.7,57*
COC(=O)C1=C(C)N(Cc2ccco2)C(=O)N[C@H]1c1ccccc1,8,.,.,.,.
Cc1c(N=C2Nc3cccc4cccc2c34)c(=O)n(-c2ccccc2)n1C,11,1.3,40,0.6,-32
Cn1nnnc1SCC(=O)NCc1ccccc1,14,.,.,.,.
Cc1ccc(COc2ccc(/C=N/O)cc2)cc1,4,.,.,.,.
O=C(Nc1cccc(C(F)(F)F)c1)C1CCCN1S(=O)(=O)c1cccc2cccnc12 (stereo unspecified),15,0.5,47,0.5,48
Nc1nnc(SCC(=O)N2CCc3ccccc32)n1-c1ccccc1,6,1.3,-18,1.2,-34
O=C(CCN1C(=O)/C(=C/C=C/c2ccccc2)SC1=S)Nc1nc2ccccc2s1,11,.,.,.,.
CCC(=O)c1ccc(OCC(O)CNCc2ccc(F)cc2)cc1 (stereo unspecified),25,.,.,.,.
CCCC(=O)Nc1ccc2c(c1)nc(CN1CCN(C(C)=O)CC1)n2C,9,1,5,1,-3
COC(=O)c1cccc(CSc2nnc(-c3ccco3)n2-c2ccccc2)c1,12,0.3,16,0.8,68*
COc1ccc(S(=O)(=O)N2CCN(Cc3ccc(Cl)cc3)CC2)cc1,8,1.1,63*,0.4,-10
Cc1[nH]c2ccccc2c1/C=C(\C#N)C(=O)NCc1ccccc1,15,.,.,.,.
Cc1cccc(-c2nnc(SCC#N)n2-c2ccccc2)c1,6,0.6,51*,0.5,36
CO/N=C(/CS(=O)(=O)Cc1ccccc1Cl)c1ccc(Cl)cc1Cl,4,1,52*,0.5,4
Cc1ccc2c(Cl)cc(Cl)c(OCC(=O)Nc3cc(C)on3)c2n1,13,1.9,50*,0.5,-89
CCOc1cccc(SCc2noc(C(=O)NCC3CCCO3)c2C(=O)O)c1 (stereo unspecified),4,0.5,54*,0.5,50*
CN(C)S(=O)(=O)N1CCN(S(=O)(=O)c2ccc(F)cc2)CC1,0,1,13,0.9,0
Cc1oc2c(c1C(=O)NCCCC(=O)O)CCCC2,21,0.9,-3,1,6
SMILES,Measles CPE,CYP2C9 activ,CYP2C19 inh,CYP2C19 act,CYP2C9 inh
Cc1cc(C(=O)N/N=C2\CCCC(C)C2)n[nH]1 (stereo unspecified),9,1.1,-4,1,-10
Cc1ccc(OCC(O)Cn2c3ccccc3c3ccccc32)cc1 (stereo unspecified),8,0.4,63*,0.4,60*
Cc1cc2ncn(C(=O)N3CCCCC3)c2cc1C,7,0.9,82*,0.2,6
NNC(=O)c1ccc(COc2ccc3c(c2)CCC3)o1,14,.,.,.,.
COc1ccc(CCn2c(N3CCOCC3)nc3c2c(=O)[nH]c(=O)n3C)cc1,4,0.7,6,0.9,30
CCc1nc(N2CCC(C)CC2)c2oc3ccccc3c2n1,15,1,-8,1.1,-2
COCCNCC(=O)NC12CC3CC(CC(C3)C1)C2,31,1,18,0.8,2
Cc1ccc(S(=O)(=O)c2c(N)n(CCCO)c3nc4ccccc4nc23)cc1,21,0.1,92*,0.1,92*
COc1cccc(N2C(=O)CC(N3CCc4ccccc43)C2=O)c1 (stereo unspecified),12,1.4,83*,0.2,-43
COc1cc(C2C(C#N)=C(C)NC3=C2C(=O)c2ccccc23)cc(OC)c1OC (stereo unspecified),4,0,29,0.7,98*
CC(C)C1C(C#N)=C(N)SC(N)=C1C#N,5,1,68*,0.3,2
COc1ccc(CCNC(=O)CC(NS(=O)(=O)c2ccc(NC(C)=O)cc2)C(C)C)cc1OC (stereo unspecified),11,0.5,-1,1,49
Cn1c(=N)c(S(=O)(=O)c2ccccc2)cc2c(=O)n3ccccc3nc21,20,1.2,12,0.9,-19
CCOc1ccc(S(=O)(=O)NC(C)(C)C)cc1-c1nc2c(C(C)(C)C)nn(C)c2c(=O)[nH]1,4,0.3,22,0.8,66*
Cc1cc(C(=O)CSc2nc3ccccc3[nH]2)c(C)n1CC1CCCO1 (stereo unspecified),39*,0.4,54*,0.5,56*
CC(NC(=O)c1ccccc1)c1nc2ccccc2n1Cc1ccc(C#N)cc1 (stereo unspecified),16,0.5,30,0.7,49
CC1(C)CC(=O)c2c(oc3cc(O)c(O)cc23)C1,13,3.2*,2,1,-216
Nc1nc(CSCCO)nc(Nc2ccccc2)n1,32*,0.9,15,0.9,13
CC(=O)C1=C(C)NC(SCC(=O)c2ccc(Cl)cc2)=C(C#N)C1CC(C)C (stereo unspecified),21,0,99*,0,95*
Brc1ccc(-c2nnc(-c3ccc4c(c3)OCO4)o2)o1,5,0.7,36,0.6,28
CCOc1ccc2nc(NC(=S)N(C)C)sc2c1,5,0.7,28,0.7,35
COc1ccc(OC(C)C(=O)NC2CC(C)(C)NC(C)(C)C2)cc1 (stereo unspecified),15,1.1,-22,1.2,-12
CN1C(=S)N(c2ccccc2)C(=O)/C1=C/c1ccco1,32,.,.,.,.
COc1ccccc1N1CCN(C(=O)CSc2nc(C)cc(=O)[nH]2)CC1,17,0.8,9,0.9,21
COc1ccc(S(=O)(=O)Nc2nc3ccccc3s2)cc1OC,6,0.4,25,0.7,62*
SMILES,Measles CPE,CYP2C9 activ,CYP2C19 inh,CYP2C19 act,CYP2C9 inh
CCn1c(SCC(=O)N2c3ccccc3Sc3ccccc32)nnc1-c1ccco1,6,0.2,89*,0.1,83*
Cc1ccc(N(CC(=O)N/N=C/c2cccs2)S(C)(=O)=O)cc1Cl,1,0.3,47,0.5,69*
CCNc1oc(-c2cccc3ccccc23)nc1C#N,3,0.9,30,0.7,15
Cc1ccc(NC(=O)Cn2c(CCC(=O)O)ccc2-c2cccs2)cc1,5,1.1,1,1,-13
CCOC(=O)C1=C(C)N(Cc2ccc(C(=O)O)cc2)C(=O)NC1c1ccc([N+](=O)[O-])cc1 (stereo unspecified),5,.,.,.,.
CCOc1cc(C)c(S(=O)(=O)Nc2ccc(F)cc2)cc1C,7,0,100*,0,97*
Cc1ccc2oc3nc(C)c(C(=O)O)cc3c(=O)c2c1,7,0.7,60*,0.4,31
COC(=O)c1ccc(CSc2ncnc3c2nnn3-c2ccc(OC)cc2)o1,2,0.4,52*,0.5,56*
COc1cccc(CNC(=O)CCS(=O)(=O)c2cccs2)c1,3,0.8,53*,0.5,17
Cc1cccc(CCNC(=O)C2CCN(S(=O)(=O)c3cccc4nsnc34)CC2)c1,9,1.2,-3,1,-16
